# Results taken from PubChem BioAssay AID1347383 (Zoeller Lab, School of Medicine, Boston University, 2020).
# The source made the active and inactive calls.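 How the source made its calls: active means cell survival after UV exposure 2 SD above solvent-only control wells at 10 µM, confirmed on one or two repeats; inactive means the rest.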
# Assay: protection of CHO cells from pyrene-fatty acid UV killing, primary screen, phospholipid biosynthesis inhibitor project, ZR-82 cells, Analyticon library, screen 2 (AID 1347383);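 further: survival reflects blocked phospholipid synthesis cutting uptake of the phototoxic fatty acid; compound and fatty acid exposure 3 h then viability read next day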
# Settings: ZR-82 CHO cells, CellTiter Blue, at 10 µM, peroxisome-deficient CHO-K1 variant, with DGAT-1, DGAT-2 and ACAT inhibitors
row,Structure (SMILES),outcome
1,COc1cc(/C=C(/C)C(C)Cc2ccc(O)c(OC)c2)ccc1O (stereo not drawn),inactive
2,OC1C(c2ccccc2)CCC(c2ccccc2)C1O (stereo not drawn),inactive
3,C[C@]12CC(=O)C3C[C@@]1(O)OC(O2)[C@H]3COC(=O)c1ccccc1,inactive
4,CC(C)CC1NC(=O)C2CCCN2C1=O (stereo not drawn),inactive
5,CC1(C)C(=O)C=CC2(C)C1CC(O)C1(C)C3=CCC(c4ccoc4)C3(C)CCC21 (stereo not drawn),inactive
6,CC(C)=CCOc1ccc(/C=C/C(=O)c2ccc(O)cc2O)cc1,inactive
7,O=c1ccn(C2OC(CO)C(O)C2O)c(=O)[nH]1 (stereo not drawn),inactive
8,CC(=O)O[C@H]1C[C@@]2(C)[C@@H](CC[C@H]3[C@@]4(C)C=CC(=O)[C@@H](C)[C@@H]4[C@H](O)C(=O)[C@@]32C)/C1=C(/CCC=C(C)C)C(=O)O,inactive
9,COc1c(OC)c2occc2c2oc(=O)ccc12,inactive
10,O=c1ccc2cc(O)c(O)cc2o1,inactive
11,C/C=C(/C)C(=O)OC1C2OC2C2(CO2)C2C3OC(=O)C(C)C3CCC12C (stereo not drawn),inactive
12,CC(C)=CCc1c2c(c(O)c3c(=O)c(-c4ccc(O)c(O)c4)coc13)C=CC(C)(C)O2,inactive
13,CC(=O)OC(C(=O)/C=C(\C)CCCC1=CC(=O)OC1)C(C)C (stereo not drawn),inactive
14,O=C1C(c2[nH]c3ccccc3c2O)=Nc2ccccc21,inactive
15,CC(=O)Oc1ccc2c(C)cc(=O)oc2c1,inactive
16,C=C1C(=O)OC2C1C(O)CC1(C)C(O)CCC(C=O)C21 (stereo not drawn),inactive
17,O=C1CC(c2ccccc2)Oc2cc(O)cc(O)c21 (stereo not drawn),inactive
18,COc1c(C)c2c(c(O)c1C/C=C(\C)C(O)CC(=O)O)C(=O)OC2 (stereo not drawn),inactive
